The text below walks through data of the supplement of paper PMC12645437, “Orthogonal IMiD-Degron Pairs Induce Selective Protein Degradation in Cells” (ACS Chemical Biology, 2025).

Whole data set: some 8,300 sequences, median “log2 fold change of degron read counts, EGFP-low vs EGFP+ sorted cells (limma voom), compound-induced degradation” near -1.1, cut for the highest 2% near 3.2. Many of the other results were omitted from the sample, so the highest values are more common in it than they were.

In the assay the target is T1, CRBN, Q96SW2.
T1 chain: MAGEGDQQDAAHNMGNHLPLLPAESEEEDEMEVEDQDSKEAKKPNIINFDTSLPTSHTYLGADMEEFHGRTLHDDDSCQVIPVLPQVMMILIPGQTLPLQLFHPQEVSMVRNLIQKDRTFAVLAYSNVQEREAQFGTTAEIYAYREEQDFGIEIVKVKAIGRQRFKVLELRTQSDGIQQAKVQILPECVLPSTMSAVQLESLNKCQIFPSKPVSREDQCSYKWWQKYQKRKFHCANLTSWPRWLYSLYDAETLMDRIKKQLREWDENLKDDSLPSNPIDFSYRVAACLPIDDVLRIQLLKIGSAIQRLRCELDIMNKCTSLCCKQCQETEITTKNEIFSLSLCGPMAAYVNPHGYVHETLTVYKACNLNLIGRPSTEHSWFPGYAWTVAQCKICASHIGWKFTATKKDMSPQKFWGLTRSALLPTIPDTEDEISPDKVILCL
In words: log2 fold change of degron read counts, EGFP-low vs EGFP+ sorted cells (limma voom), compound-induced degradation; higher = more compound-induced degradation of the degron-EGFP fusion; degrons are variants of IKZF1/3 zinc finger 2; compound dose not given here. To be noted: Jurkat, 18 h. Here is the method:
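Pooled library of 8380 IKZF3 ZF2 degron mutants (positions 146-167 varied within the IKZF3 130-189 degron; only the varied core is printed, flanks not printed) fused to EGFP with IRES-mCherry, lentivirally expressed in Jurkat cells. mCherry+ cells were treated with one IMiD compound for 18 h (dose not stated) and FACS-sorted into EGFP-low and EGFP+ populations. Degron sequences were counted by NGS, and log2FC (EGFP-low vs EGFP+) was estimated by limma voom over 3 biological replicates.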

The mark [1] stands for this setting: compound: compound 19 (5-tert-butyl-thalidomide).
[2] abbreviates: compound: compound 22 (5-morpholino-thalidomide).
Where [3] appears, read: compound: compound 33 (diphenyl IMiD analogue).
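Note: pooled lentiviral library of zinc finger degron-EGFP fusions in mCherry-positive Jurkat cells, FACS-sorted after compound exposure, with degron abundance counted by next-generation sequencing.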

For the sequence LQCEICGFFCTQKGNLLRHIKL [46L_47Q_49E_50I_52G_53F_54F_55C_67L_, Q9UKT9], the “log2 fold change of degron read counts” value by setting is: under setting [1], -0.636; under setting [2], -0.227; under setting [3], 0.554; (compound: thalidomide) 1.77.

For the sequence FVCEICGRLFTQKGNLLRHIKL [46F_47V_49E_50I_52G_53R_54L_55F_67L_, Q9UKT9], the “log2 fold change of degron read counts” value is, setting by setting: under setting [1], -1.71; under setting [2], -1.28; under setting [3], -0.137; (compound: thalidomide) 0.207.

Take FACNICGASFTQKGNLLRHIKL [46F_47A_49N_50I_52G_53A_54S_55F_67L_, Q9UKT9]: the “log2 fold change of degron read counts” value amounted to 2.29 under setting [1], 2.03 under setting [2], 0.254 under setting [3] and 0.112 (compound: thalidomide).

For the sequence FMCNICGASFTQKGNLLRHIKL [46F_47M_49N_50I_52G_53A_54S_55F_67L_, Q9UKT9], the “log2 fold change of degron read counts” value was -0.622 under setting [1], 0.367 under setting [2], 2.22 under setting [3] and 0.902 (compound: thalidomide).

For the sequence FNCNICGASFTQKGNLLRHIKL [46F_47N_49N_50I_52G_53A_54S_55F_67L_, Q9UKT9], the “log2 fold change of degron read counts” value runs as follows: under setting [1], 1.49; under setting [2], 0.652; under setting [3], 0.369; (compound: thalidomide) -0.42.

In the case of FWCNICGASFTQKGNLLRHIKL [46F_47W_49N_50I_52G_53A_54S_55F_67L_, Q9UKT9], the “log2 fold change of degron read counts” value was determined as 2.6 under setting [1], 3.54 under setting [2], 1.69 under setting [3] and 0.481 (compound: thalidomide).

FQCNICGASFTQKGNLLRHIKL [46F_47Q_49N_50I_52G_53A_54S_55F_67L_, Q9UKT9]: the “log2 fold change of degron read counts” value under setting [1] was 0.609, the “log2 fold change of degron read counts” value under setting [2] was 1.43, the “log2 fold change of degron read counts” value under setting [3] came out at 1.22 and the “log2 fold change of degron read counts” value (compound: thalidomide) was found to be 3.34.

Consider FYCNICGASFTQKGNLLRHIKL [46F_47Y_49N_50I_52G_53A_54S_55F_67L_, Q9UKT9], for which the “log2 fold change of degron read counts” value is 2.45 under setting [1], 2.95 under setting [2], 1.49 under setting [3] and -0.148 (compound: thalidomide).

FHCDVCGAFFTQKGNLLRHIKL [46F_47H_49D_50V_52G_53A_54F_55F_67L_, Q9UKT9]: the “log2 fold change of degron read counts” value under setting [1] is -1.48, the “log2 fold change of degron read counts” value under setting [2] was -1.49, the “log2 fold change of degron read counts” value under setting [3] is -1.88 and the “log2 fold change of degron read counts” value (compound: thalidomide) was -2.83.

Turning to FKCNICGAKFTQKGNLLRHIKL [46F_47K_49N_50I_52G_53A_54K_55F_67L_, Q9UKT9], the “log2 fold change of degron read counts” value is -2.4 under setting [1], -3.54 under setting [2], -2.58 under setting [3] and -2.17 (compound: thalidomide).

On to FRCSVCGHFFTQKGNLLRHIKL [46F_47R_49S_50V_52G_53H_54F_55F_67L_, Q9UKT9], for which the “log2 fold change of degron read counts” value by setting is: under setting [1], -2.15; under setting [2], -2.33; under setting [3], -2.44; (compound: thalidomide) -1.78.

As for FVCEICGHLFTQKGNLLRHIKL [46F_47V_49E_50I_52G_53H_54L_55F_67L_, Q9UKT9], the “log2 fold change of degron read counts” value is -3.22 under setting [1], -3.09 under setting [2], -2.38 under setting [3] and -2.39 (compound: thalidomide).

As to FECNICGALFTQKGNLLRHIKL [46F_47E_49N_50I_52G_53A_54L_55F_67L_, Q9UKT9], the “log2 fold change of degron read counts” value is -3.14 under setting [1], -2.25 under setting [2], -0.0305 under setting [3] and 0.62 (compound: thalidomide).

Take FQCDVCGAFFTQKGNLLRHIKL [46F_47Q_49D_50V_52G_53A_54F_55F_67L_, Q9UKT9]: the “log2 fold change of degron read counts” value under setting [1] is -2.75, the “log2 fold change of degron read counts” value under setting [2] is -1.91, the “log2 fold change of degron read counts” value under setting [3] is -0.307 and the “log2 fold change of degron read counts” value (compound: thalidomide) stood at 0.0287.

With FYCDQCGAQFTQKGNLLRHIKL [46F_47Y_49D_50Q_52G_53A_54Q_55F_67L_, Q9UKT9], the “log2 fold change of degron read counts” value under setting [1] was 0.267, the “log2 fold change of degron read counts” value under setting [2] is 1.09, the “log2 fold change of degron read counts” value under setting [3] is -0.551 and the “log2 fold change of degron read counts” value (compound: thalidomide) is -2.11.

For the sequence LWCPICGFYCTQKGNLLRHIKL [46L_47W_49P_50I_52G_53F_54Y_55C_67L_, Q9UKT9], the “log2 fold change of degron read counts” value under setting [1] was 2.78, the “log2 fold change of degron read counts” value under setting [2] was 3.23, the “log2 fold change of degron read counts” value under setting [3] is 2.86 and the “log2 fold change of degron read counts” value (compound: thalidomide) worked out at 2.

On to LVCPICGFYCTQKGNLLRHIKL [46L_47V_49P_50I_52G_53F_54Y_55C_67L_, Q9UKT9], for which the “log2 fold change of degron read counts” value is, setting by setting: under setting [1], 1.01; under setting [2], 2.39; under setting [3], 2.2; (compound: thalidomide) 2.84.

For the sequence LDCPICGFYCTQKGNLLRHIKL [46L_47D_49P_50I_52G_53F_54Y_55C_67L_, Q9UKT9], the “log2 fold change of degron read counts” value was -0.0305 under setting [1], -0.355 under setting [2], 1.46 under setting [3] and 2.28 (compound: thalidomide).

Take LMCPICGFYCTQKGNLLRHIKL [46L_47M_49P_50I_52G_53F_54Y_55C_67L_, Q9UKT9]: the “log2 fold change of degron read counts” value was 0.482 under setting [1], 1.27 under setting [2], 2.88 under setting [3] and 2.19 (compound: thalidomide).

LHCPICGFYCTQKGNLLRHIKL [46L_47H_49P_50I_52G_53F_54Y_55C_67L_, Q9UKT9]: the “log2 fold change of degron read counts” value by setting is: under setting [1], 2.56; under setting [2], 2.82; under setting [3], 2.85; (compound: thalidomide) 2.7.

Turning to LACPICGFYCTQKGNLLRHIKL [46L_47A_49P_50I_52G_53F_54Y_55C_67L_, Q9UKT9], the “log2 fold change of degron read counts” value under setting [1] stood at 3.56, the “log2 fold change of degron read counts” value under setting [2] was 2.79, the “log2 fold change of degron read counts” value under setting [3] worked out at 2.52 and the “log2 fold change of degron read counts” value (compound: thalidomide) was determined as 2.89.

For LSCPICGFYCTQKGNLLRHIKL [46L_47S_49P_50I_52G_53F_54Y_55C_67L_, Q9UKT9], the “log2 fold change of degron read counts” value was determined as 2.68 under setting [1], 2.68 under setting [2], 2.92 under setting [3] and 2.93 (compound: thalidomide).

LQCPICGFYCTQKGNLLRHIKL [46L_47Q_49P_50I_52G_53F_54Y_55C_67L_, Q9UKT9]: the “log2 fold change of degron read counts” value under setting [1] was 1, the “log2 fold change of degron read counts” value under setting [2] is 1.74, the “log2 fold change of degron read counts” value under setting [3] was found to be 2.07 and the “log2 fold change of degron read counts” value (compound: thalidomide) was 3.47.

As for LICPICGFYCTQKGNLLRHIKL [46L_47I_49P_50I_52G_53F_54Y_55C_67L_, Q9UKT9], the “log2 fold change of degron read counts” value by setting is: under setting [1], 0.5; under setting [2], 1.72; under setting [3], 1.99; (compound: thalidomide) 2.39.

Turning to LGCPICGFYCTQKGNLLRHIKL [46L_47G_49P_50I_52G_53F_54Y_55C_67L_, Q9UKT9], the “log2 fold change of degron read counts” value reads like this: under setting [1], 3.53; under setting [2], 2.7; under setting [3], 2.46; (compound: thalidomide) 2.1.

In the case of LCCPICGFYCTQKGNLLRHIKL [46L_47C_49P_50I_52G_53F_54Y_55C_67L_, Q9UKT9], the “log2 fold change of degron read counts” value is 1.68 under setting [1], 2.29 under setting [2], 3.16 under setting [3] and 3.24 (compound: thalidomide).

With LFCPICGFYCTQKGNLLRHIKL [46L_47F_49P_50I_52G_53F_54Y_55C_67L_, Q9UKT9], the “log2 fold change of degron read counts” value was 2.88 under setting [1], 2.73 under setting [2], 2.34 under setting [3] and 1.76 (compound: thalidomide).

As to LYCEICGFGCTQKGNLLRHIKL [46L_47Y_49E_50I_52G_53F_54G_55C_67L_, Q9UKT9], the “log2 fold change of degron read counts” value reads like this: under setting [1], 2.73; under setting [2], 2.15; under setting [3], 1.33; (compound: thalidomide) 0.286.
